According to PubChem BioAssay AID1569 (National Center for Advancing Translational Sciences (NCATS), 2009):
Inconclusive results are not listed. Calls of active or inactive are those of the source. Calls follow the shape of the dose curve; as a rule, active = well fitted inhibition curve with a large enough effect; inconclusive = small, poorly fitted or top-dose-only effect, or effect the other way, or another doubt; inactive = no such curve, though single readings can be large or run the other way.

test: Confirmation Concentration-Response Assay for lipid storage modulators; details: Drosophila S3 cells, lipid droplet BODIPY/CellTracker ratio, 18-24 h; series mostly up to 46.1 µM; also: nearly all actives have a fitted effect of over 80% in size
How it was run: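 Cells at 5,000/well received compound as a titration plus oleic acid (added as 400 uM solution) and were incubated 18–24 h at 24 °C. BODIPY 493/503 lipid signal and CellTracker Red cell count were read by 488-nm laser-scanning cytometry. Activity was normalised to 20 uM Triacsin C.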
Potency is read from the fitted curve at half-maximal effect.

Which Potency does the source give for `COc1ccc(CCNC(=O)Cn2cccc2C(=O)c2ccccc2C)cc1OC` here?
The Potency was “inactive”.

With `O=C(NC1CCCc2c1cnn2-c1cc(F)cc(F)c1)c1cc[n+]([O-])cc1` (stereo unspecified) as the molecule, how does the Potency read?
Its Potency is “inactive”.

With `COCCCN1C(=O)c2ccc(C(=O)OCC(=O)NCc3ccccc3OC)cc2C1=O` as the molecule, how does the Potency read?
Its Potency is “inactive”.

For `Cc1cc(C(=O)O[C@H]2[C@H](C)NS(=O)(=O)[C@H]3C[C@@H]4C=C[C@]23O4)cc([N+](=O)[O-])c1`, which Potency is on record?
The Potency was “inactive”.

For `Cc1ccccc1C(=O)N1CCC(C(=O)Nc2ccc(S(=O)(=O)N3CCCCC3)cc2)CC1`, which Potency is on record?
The Potency was “inactive”.

With `Cc1ccc(C)c(OCc2cc(C(=O)N3CC[C@@H]4CCCC[C@H]4C3)no2)c1` as the molecule, how does the Potency read?
Its Potency is 14.1 µM (active).

With `Cn1nc(CC(=O)Nc2ccc(N3CCN(C(=O)OC(C)(C)C)CC3)cc2)c2ccccc2c1=O` as the molecule, how does the Potency read?
The Potency was 1.77 µM (active).

Which Potency does the source give for `CNc1cccc2c1C(=O)c1ccccc1C2=O` here?
Its Potency is 6.28 µM (active).

With `COc1ccc(/C=C/C(=O)NCCc2ccc(OC)c(OC)c2)cc1` as the molecule, how does the Potency read?
Its Potency is 5.6 µM (active).

For `COc1ccc(C)cc1NC(=O)C1CCN(S(=O)(=O)c2cccc3cccnc23)CC1`, which Potency is on record?
The Potency was 15.8 µM (active).

Which Potency does the source give for `Cc1cc(C)c(Cc2c(C)nc3c(C(=O)NCc4ccco4)cnn3c2C)c(C)c1` here?
Its Potency is 7.05 µM (active).

With `O=C(NCc1cccnc1)Nc1cc(Cl)cc(Cl)c1` as the molecule, how does the Potency read?
The Potency was “inactive”.

Which Potency does the source give for `COc1ccc(N=Nc2nc(-c3ccccc3)c(-c3ccccc3)[nH]2)cc1` here?
The Potency was 2.5 µM (active).

With `COc1ccc(CCn2ccc(O)c(Cc3ccc(Cl)cc3)c2=O)cc1OC` as the molecule, how does the Potency read?
The Potency was 0.315 µM (active).

Which Potency does the source give for `COc1ccc(CCNC(=O)COc2cc(O)c3c(c2)OC(C)(C)CC3=O)cc1OC` here?
Its Potency is “inactive”.

With `COc1ccc(OC)c(CCNC(=O)Cn2sc3nc(C)cc(C)c3c2=O)c1` as the molecule, how does the Potency read?
The Potency was 4.99 µM (active).

Which Potency does the source give for `Cc1ccc(-n2ncc3c2CCCC3NC(=O)c2cnccn2)cc1C` (stereo unspecified) here?
Its Potency is 0.141 µM (active).

Which Potency does the source give for `CCOc1ccc(CCNC(=O)COC(=O)c2ccc(Cl)nc2)cc1OCC` here?
Its Potency is “inactive”.

For `COc1ccc(CCCc2nnc(SCC(=O)Nc3nc(C)cs3)n2C)cc1C`, which Potency is on record?
Its Potency is 1.41 µM (active).

Which Potency does the source give for `COc1ccc(CCNC(=O)CCCn2nc(C)n3ccnc3c2=O)cc1OC` here?
The Potency was “inactive”.

For `CCCOc1ccc2oc(=O)c3c(c2c1)CCCN3C(=O)CN1CCN(C(=O)c2ccco2)CC1`, which Potency is on record?
Its Potency is 1.99 µM (active).

With `COc1ccc(CCNC(=O)Cn2nnc(-c3ccc(N4CCOCC4)cc3)n2)cc1OC` as the molecule, how does the Potency read?
Its Potency is 0.0445 µM (active).

For `CCOC(=O)c1cc2c(ccn2C)n1CC(=O)N1C(C)CCCC1C` (stereo unspecified), which Potency is on record?
Its Potency is 11.2 µM (active).

For `CC(=O)c1cc(-c2ccccc2)n(CC(=O)N2CCC(C)CC2)c1C`, which Potency is on record?
The Potency was 1.58 µM (active).

For `COc1ccc(CCNC(=O)CCC(=O)c2cccs2)cc1OC`, which Potency is on record?
The Potency was “inactive”.

For `CCOc1ccc(CCNC(=O)COC(=O)CCc2cc(OC)c(OC)c(OC)c2)cc1OCC`, which Potency is on record?
The Potency was “inactive”.

With `Cc1ccc(NC(=O)CN(C)C(=O)Cn2ncc(Cl)c(Cl)c2=O)cc1` as the molecule, how does the Potency read?
The Potency was 28.1 µM (active).

Which Potency does the source give for `CCCCCCCCCCCCCCCCn1cc[n+](C)c1` here?
Its Potency is 3.15 µM (active).

Which Potency does the source give for `CCOC(=O)C1CCN(C(=O)C2(NC(=O)Nc3cccc(F)c3)CCCCC2)CC1` here?
The Potency was 3.97 µM (active).

For `COc1c(C)cc(C(=O)C2CCCN(C(=O)c3ccc4[nH]ccc4c3)C2)cc1C` (stereo unspecified), which Potency is on record?
The Potency was 17.3 µM (active).

With `CCOC(=O)c1cc(CC)sc1NC(=O)C1CC(=O)NN1Cc1ccccc1` (stereo unspecified) as the molecule, how does the Potency read?
The Potency was 0.315 µM (active).

Which Potency does the source give for `O=C(CC(O)(C(F)(F)F)C(F)(F)F)Nc1ccc(Cl)c(Cl)c1` here?
Its Potency is 9.96 µM (active).

With `O=C(Nc1ccc(N2CCOCC2)cc1N1CCOCC1)c1ccc(Br)cc1` as the molecule, how does the Potency read?
The Potency was “inactive”.

For `CC1CCCN(C2=C(NS(=O)(=O)c3ccc(Br)cc3)C(=O)c3ccccc3C2=O)C1` (stereo unspecified), which Potency is on record?
The Potency was 2.5 µM (active).

With `Cc1ccc(NCc2ccc(O)c3ncccc23)cc1` as the molecule, how does the Potency read?
Its Potency is “inactive”.

With `O=C(Nc1cccc(F)c1)NC1(C(=O)N2CCC(O)CC2)CCCCC1` as the molecule, how does the Potency read?
Its Potency is “inactive”.
